Compound activity (PubChem BioAssay)
KB-3-1 cytotox: kills parental KB-3-1 adenocarcinoma cells. KB-3-1 viability, CellTiter-Glo ATP luminescence, 72 h. Potency, µM (highest dose often 46.1 µM), usual class: cytotoxic. 400,000 tested, 1.4% active; also: % is scaled to controls: 0 for no effect and ±100 for the full control effect; nearly all actives have a fitted effect of over 60% in size
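Cytotoxicity measured as CellTiter-Glo luminescence after 72 h at 37 C. Compound titrations were pinned onto drug-naive KB-3-1 parental adenocarcinoma cells grown in DMEM with 10% FBS, and normalized data fitted to concentration-response curves.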
HT1080-NT tox: kills 2HG-producing HT-1080-NT fibrosarcoma cells | 360,000 tested, 1.6% active | AID 686970 | HT-1080-NT fibrosarcoma viability, CellTiter-Glo ATP luminescence, 48 h | Potency, µM (top dose mostly 46.1 µM), for the others: at the top dose activity, negative = less viability, most hits filed as cytotoxic;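 also: NT is the 2HG producing partner of a matched IDH1 knockdown line; 0% = DMSO-treated cells and -100% = media-only wells without cells; nearly all actives have a fitted effect of over 55% in size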
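Read-out is CellTiter-Glo luminescence after 10 minutes at room temperature, following 48 hours' compound treatment of HT-1080-NT cells (750 cells/well, RPMI, 5% FBS, 37 degrees C).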
HT1080 IDH1KD tx: kills HT-1080 cells with IDH1 knockdown; Potency, µM (titrated, usually from 46.1 µM), for inactives: at the top dose activity, negative = toxicity, usual class: cytotoxic; HT-1080 IDH1 knockdown viability, ATP luminescence, 48 h; 360,000 tested, 2% active; AID 686971;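 also: 0% = DMSO wells and -100% = cell-free medium wells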
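% activity derives from luminescence (CellTiter-Glo), normalised to DMSO and no-cell wells. HT-1080-IDH1KD cells, 750/well, had 48 h compound exposure at 37 °C.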
SW480 rereplic: inducers of DNA re-replication in SW480 colon cancer cells. 340,000 tested, 1.8% active. AID 624297. SW480 DNA re-replication, Hoechst DNA content imaging, 48 h. Potency, µM (series often up to 46.1 µM), for inactives: top-dose re-replication activation, most hits filed as activators; also: % of control where 0% means no effect; nearly all actives have a fitted effect of over 55% in size
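Quantitative HTS format with DMSO vehicle controls; 48 hr drug incubation at 37 C, then 40 min Hoechst staining and scanning imager measurement at 405 nm excitation.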
MCF10A rerep: induces DNA re-replication in MCF 10a normal breast cells | MCF 10A DNA re-replication, Hoechst nuclear intensity, 48 h | Potency, µM (series often up to 46.1 µM), for the others: at the top dose activity, positive = re-replication, most hits filed as activators | 350,000 tested, 2.9% active; also: % of control where 0% means no effect; nearly all actives have a fitted effect of over 50% in size
KB-V1 cytotox: kills drug-selected multidrug resistant KB-V1 cells; KB-V1 MDR cells viability, CellTiter-Glo, 72 h; Potency, µM (doses to about 46.1 µM), usual class: cytotoxic; 400,000 tested, 3.4% active; AID 1347076; also: % is scaled to controls: 0 for no effect and ±100 for the full control effect; nearly all actives have a fitted effect of over 60% in size
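KB-V1, DMEM (no phenol red) + 10% FBS; cpd pin-transferred, titration series; 72 h, 37 degrees C; CellTiter-Glo, luminescence. Data normalized, curve-fit.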
Active calls of the source: *; i = inactive; ? = inconclusive; nt = no result given; ! = not active in a repeat; [ ] = dose if it differs, or a comment. Compounds with a hit are over-represented: about 7.9% of the library has one in this group of screens. Calls follow the shape of the dose curve; as a rule, active = well fitted curve in the direction sought with a large enough effect; inconclusive = small, poorly fitted or top-dose-only effect, or another doubt; inactive = no such curve, though single readings can be large; an effect the other way counts as inactive or inconclusive. Potency is read from the fitted curve at half-maximal effect.

SMILES	KB-3-1 cytotox	HT1080-NT tox	HT1080 IDH1KD tx	SW480 rereplic	MCF10A rerep	KB-V1 cytotox
CCN(CC)C(=O)Oc1cc2c(-c3cc4cccc(OC)c4o3)cc(=O)oc2cc1C	i	5%	9%	2%	?	i
Nc1nc(F)nc2c1ncn2[C@@H]1O[C@H](CO)[C@@H](O)[C@@H]1O	0.65µM*	?	?	11%	-4%	0.65µM*
COc1ccc(CNCCC(c2ccc(OC(C)C)cc2)C(C)C)cc1OC (stereo unspecified)	?	?	?	?	?	5.2µM*
COc1cc2c(c(OC)c1OC)-c1ccc(OC)c(=O)cc1[C@@H](NC(C)=O)CC2	0.073µM*	?	?	0.0046µM*	0.042µM*	7.3µM*
CCCCn1c(O)c(C(CC)=NCCN2CCOCC2)c(=O)[nH]c1=O	i	1%	-22%	-6%	-9%	?
COc1ccc(S(=O)(=O)Nc2ccccc2OC)cc1N=Nc1c(O)[nH]c(=S)[nH]c1=O	i	15µM*	12µM*	9%	21µM*	i
CCOC(=O)C1(c2ccccc2)CCN(CC(=O)Nc2cccc3ccccc23)CC1	i	2%	-2%	21µM*	?	3.7µM*
C[C@]12CC[C@H]3C(=CCc4cc(O)ccc43)[C@@H]1CCC2=O	?	?	-21%	-26%	?	8.2µM*
Cc1ccccc1NC1=NCCCS1	i	11%	14%	-8%[9.22 µM]	-1%	i
COc1ccc(OC)c(N2C(=O)NC(=O)/C(=C\c3ccc([N+](=O)[O-])s3)C2=O)c1	i	-13%	-18%	-2%	14%	i
CC(C)(O)/C=C/C(=O)[C@](C)(O)C1[C@H](O)C[C@@]2(C)C3CC=C4C(C[C@H](O)[C@@H](O)C4(C)C)[C@]3(C)C(=O)C[C@]12C (stereo partly specified)	?	1.3µM*	1.3µM*	?	1.3µM*	i
Cc1ccc(N2C(=O)NC(=O)/C(=C/c3ccoc3)C2=O)cc1	?	8%	4%	0%	-1%	i
Cc1c(N=Nc2c(O)[nH]c(=S)[nH]c2=O)c(=O)n(-c2ccccc2)n1C	i	?	-8%	-2%	2%	i
CC(C(=O)c1c[nH]c2ccccc12)N1CCOCC1 (stereo unspecified)	i	-2%	-1%	?	9%	i
Oc1cc(Cl)c(Cl)cc1Cl	nt	nt	nt	-4%	2%	nt
CCC1(OC(=O)CN)C(=O)OCc2c1cc1n(c2=O)Cc2cc3ccccc3nc2-1 (stereo unspecified)	?	1µM*	0.73µM*	0%	-7%	?
CCOC(=O)[C@]12Cc3cc(OC)ccc3[C@H]1N(Cc1ccccc1)C(=O)c1cc(OC)ccc12	?	-20%	-26%	nt	nt	i
CCCCCn1c(=O)c(C(=O)Nc2cccc(C)n2)c(O)c2ccccc21	i	26%	11%	-4%	1%	?
COc1ccc(C[C@H]2NC[C@H](O)[C@H]2OC(C)=O)cc1	0.33µM*	0.046µM*	0.16µM*	3%[1.84 µM]	?	0.41µM*
O=CC=O	nt	nt	nt	-9%	2%	nt
Cn1ncnc2c(=O)n(C)c(=O)nc1-2	0.65µM*	0.52µM*	1µM*	0%	18µM*	0.73µM*
COc1cc2c(cc1O)[C@@H]1Cc3ccc(OC)c(O)c3CN1CC2	5.8µM*	2.6µM*	2.6µM*	?	?	7.3µM*
On1ccccc1=S	i	0.041µM*	0.33µM*	10%	6.5µM*	?
CC(C)Oc1cc(-n2c(=S)[nH]c3ccccc3c2=O)c(Cl)cc1Cl	?	-27%	?	9%	84%	23µM*
CCOC(=O)CC(SP(=S)(OC)OC)C(=O)OCC (stereo unspecified)	nt	nt	nt	-5%	2%	nt
SMILES	KB-3-1 cytotox	HT1080-NT tox	HT1080 IDH1KD tx	SW480 rereplic	MCF10A rerep	KB-V1 cytotox
Cc1cc(C)c(C(=O)N2CCC3(CC2)OCCO3)c(C)c1	i	4%	5%	23%	0%	i
Cc1cccc(-n2c(/C=C/c3cccc4ccccc34)nc3ccccc3c2=O)c1	i	nt	nt	nt	nt	?
Cc1cc(C(=O)Nc2sc3c(c2C#N)CCC3)no1	?	10µM*	?	?	8.2µM*	16µM*
O=C(Nc1ccc2c(c1)OCO2)c1cccn(Cc2cccc([N+](=O)[O-])c2)c1=O	i	nt	nt	nt	nt	i
CC(C)Oc1cccc(NC(=O)c2cccn(Cc3ccc4c(c3)OC(F)(F)O4)c2=O)c1	?	-14%	-27%	?	13µM*	i
CN1C2CCC1CC(=NO)C2	i	11%	0%	-2%	0%	i
OC1(c2ccc(F)cc2)CC2CCC(C1)N2Cc1nnnn1C1CCCCC1 (stereo unspecified)	i	-15%	-1%	3%	-1%	i
Cc1ccc(NP(=O)(Oc2ccccc2F)Oc2ccccc2F)cc1C	i	-11%	-30%	?	?	?
OC(c1ccccc1)(c1ccc(Cl)cc1)C1CN2CCC1CC2 (stereo unspecified)	?	?	16µM*	?	?	?
OC[C@H]1O[C@@H](n2cnc3cc(Cl)c(Cl)cc32)[C@H](O)[C@@H]1O	?	?	?	-10%	?	i
Cc1ccccc1NC(=O)CCl	21µM*	-11%	-1%	14%	2%	i
O=[N+]([O-])c1ccc(Sc2nc3ccccc3o2)c([N+](=O)[O-])c1	i	13µM*	2.8µM*	4.1µM*	12µM*	?
COc1cc2c3cc1Oc1c(OC)c(OC)cc4c1[C@H](Cc1ccc(cc1)Oc1cc(ccc1O)C[C@H]3N(C)CC2)N(C)CC4	i	?	?	16%	45%	?
CC1CC2(C)C(CCC3C2CCC2(C)C(OP(=O)(N4CC4)N4CC4)CCC32)CC1=O (stereo unspecified)	i	24%	4%	-3%	13µM*	i
C=C(C)COc1ccc(-c2n[nH]c(C)c2-c2ccc(Br)cc2)c(O)c1	?	10µM*	10µM*	-4%	0%	?
